Laboratory results as given in PubChem BioAssay (NCATS).
Records with an inconclusive call do not appear. The source made the active and inactive calls. Unless noted, calls come from the whole dose curve; as a rule, active = well fitted curve in the direction sought with a large enough effect; inconclusive = small, poorly fitted or top-dose-only effect, or another doubt; inactive = no such curve, though single readings can be large; an effect the other way counts as inactive or inconclusive.

Columns and labels:
[1] = qHTS Assay for Lipid Storage Modulators (AID 1519; calls by dose curve; for activity change, negative = inhibition: % is set by controls: 0 for no effect and ±100 for the full control effect); details: Drosophila S3 cells, BODIPY lipid droplet/cell ratio, laser cytometry, cells loaded with oleic acid
How it was run: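 Cells seeded at 5,000 per well were treated with compounds over a concentration series and loaded with oleic acid (400 uM, as added). Lipid droplet fluorescence (488 nm excitation, 500-530 nm channel) was read by laser-scanning cytometry and normalized to 20 uM Triacsin C.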

[2] = target: Ubiquitin carboxyl-terminal hydrolase 1 (Homo sapiens) (UniProt O94782); assay: Inhibitors of USP1/UAF1: Pilot qHTS (AID 504865); details: purified USP1/UAF1, Ub-rhodamine cleavage fluorescence; series mostly up to 114 µM;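 note: rhodamine fluorescence freed from ubiquitin-rhodamine substrate followed over time; top concentration of the series differs between compounds; % is set by controls: 0 for no effect and ±100 for the full control effect; nearly all actives have a fitted effect of over 35% in size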
Chain of Ubiquitin carboxyl-terminal hydrolase 1 (Homo sapiens) (O94782 whole entry, looked up): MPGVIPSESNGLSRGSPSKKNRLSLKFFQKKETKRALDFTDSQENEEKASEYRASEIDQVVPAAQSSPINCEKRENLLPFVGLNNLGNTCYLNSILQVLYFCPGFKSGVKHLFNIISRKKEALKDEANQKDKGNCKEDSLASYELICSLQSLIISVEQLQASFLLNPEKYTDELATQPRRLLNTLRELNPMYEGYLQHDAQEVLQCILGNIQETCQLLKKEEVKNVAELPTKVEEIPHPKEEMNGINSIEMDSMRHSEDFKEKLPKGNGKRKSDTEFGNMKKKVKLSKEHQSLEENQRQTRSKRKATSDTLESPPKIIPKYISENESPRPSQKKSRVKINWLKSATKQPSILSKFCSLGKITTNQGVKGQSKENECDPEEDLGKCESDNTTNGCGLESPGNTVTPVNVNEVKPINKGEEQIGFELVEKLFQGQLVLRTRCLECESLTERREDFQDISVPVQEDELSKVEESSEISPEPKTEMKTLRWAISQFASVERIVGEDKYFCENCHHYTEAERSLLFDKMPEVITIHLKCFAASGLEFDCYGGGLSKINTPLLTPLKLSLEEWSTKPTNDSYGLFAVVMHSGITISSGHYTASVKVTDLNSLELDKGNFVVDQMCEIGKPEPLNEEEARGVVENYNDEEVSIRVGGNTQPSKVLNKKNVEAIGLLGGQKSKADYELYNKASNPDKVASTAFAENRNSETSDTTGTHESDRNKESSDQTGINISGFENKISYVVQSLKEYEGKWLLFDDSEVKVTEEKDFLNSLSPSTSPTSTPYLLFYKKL
How it was run: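 In 50mM HEPES pH 7.8 containing 0.5mM EDTA, 1mM TCEP, 0.1 mg/ml BSA and 0.01% Tween-20, 1nM USP1/UAF1 is exposed to compound for 15 min, then Ub-Rho (150nM final) is added and fluorescence is read over time.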

[3] = target: Cytochrome P450 3A4 (Homo sapiens) (UniProt P08684); assay: qHTS Assay for Inhibitors and Substrates of Cytochrome P450 3A4 (AID 884); details: recombinant CYP3A4, Luciferin-PPXE luminescence; series mostly up to 57.1 µM; note: nearly all actives have a fitted effect of over 50% in size; note: potency is the fitted concentration of half-maximal effect
Chain of Cytochrome P450 3A4 (Homo sapiens) (P08684 whole entry, looked up): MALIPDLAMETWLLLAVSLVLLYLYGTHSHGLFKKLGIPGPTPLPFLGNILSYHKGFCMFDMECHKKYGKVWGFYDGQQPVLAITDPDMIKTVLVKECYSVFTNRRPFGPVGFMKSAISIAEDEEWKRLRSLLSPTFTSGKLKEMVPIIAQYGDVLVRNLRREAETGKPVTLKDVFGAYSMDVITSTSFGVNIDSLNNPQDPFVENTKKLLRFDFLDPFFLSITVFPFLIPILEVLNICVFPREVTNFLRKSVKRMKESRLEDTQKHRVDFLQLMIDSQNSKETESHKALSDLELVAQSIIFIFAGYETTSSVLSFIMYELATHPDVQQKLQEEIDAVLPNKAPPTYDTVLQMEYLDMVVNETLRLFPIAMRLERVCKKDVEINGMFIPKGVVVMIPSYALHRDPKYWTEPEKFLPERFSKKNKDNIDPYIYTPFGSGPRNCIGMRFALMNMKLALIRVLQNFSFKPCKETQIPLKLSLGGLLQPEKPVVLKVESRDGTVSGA
How it was run: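 20 nM human CYP3A4 with 25 uM Luciferin-PPXE (at KM) in 200 mM KPO4, preincubated 10 min with compound; NADPH regeneration started a 60 min RT reaction. Luciferin detected by luminescence, normalized to 57 uM ketoconazole as full inhibition.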

[4] = Confirmation and Secondary Assay for Modulators of Hemoglobin Beta Chain Splicing at IVS2 654 locus (AID 910); details: HeLa EGFP-654 splicing reporter, GFP fluorescence, 48 h; series mostly up to 46.1 µM;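 note: HeLa cells stably carrying EGFP split by mutant beta-globin IVS2-654 intron; % of control where 0% means no effect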
How it was run: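 Readout: per-well total peak green fluorescence (488 nm ex, 500–520 nm em) from objects 5–250 µm, reflecting correct splicing of an EGFP-654 reporter. Compounds were applied for 2 days at 37 °C to overnight-plated HeLa EGFP-654 cells; controls were DMSO and 500 nM IVS2-654 PNA.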

[5] = Confirmation and Secondary Assay for Modulators of Hemoglobin Beta Chain Splicing at IVS2 705 locus (AID 930); details: HeLa EGFP-705 splicing reporter, GFP fluorescence, 48 h; series mostly up to 46.1 µM;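 note: HeLa cells stably expressing the EGFP-705 splicing reporter; GFP fluorescence per well restored by corrected splicing of the IVS2-705 intron in EGFP; % of control where 0% means no effect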
How it was run: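 HeLa cells stably carrying EGFP interrupted by mutant beta-globin intron 2 (IVS2-705) treated 2 days at 37C with compound; 500 nM antisense PNA as control. Correct splicing read as total peak GFP intensity per well by laser-scanning cytometry.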

[6] = qHTS profiling for inhibitors of Plasmodium falciparum proliferation (AID 504749); note: potency is the fitted concentration of half-maximal effect;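 for activity, negative = inhibition: 0% = DMSO vehicle and full inhibition = artemisinin control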; for all read-outs here: nearly all actives have a fitted effect of over 60% in size; details: P. falciparum in erythrocytes, SYBR Green DNA, 72 h; for activity, negative = inhibition: at 28.7 µM (top of the series)
How it was run: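 Infected RBCs, 0.3% parasitemia/2.5% Hct final; cpd 72 h, 37 C, 5% CO2; lysis buffer with saponin/triton/SYBR Green I, o/n RT dark; FI 485/535; norm. to artemisinin (0.29 uM) and DMSO.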

[7] = target: Cytochrome P450 3A4 (Homo sapiens) (UniProt P08684); assay: qHTS Assay for Activators of Cytochrome P450 3A4 (AID 885); details: recombinant CYP3A4, Luciferin-PPXE luminescence, 60 min; series mostly up to 57.1 µM; note: nearly all actives have a fitted effect of over 65% in size
How it was run: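 Quantitative HTS format: compounds preincubated with 20nM human CYP3A4 and Luciferin-PPXE substrate at KM, reaction started by NADPH regeneration, stopped after 60 min, luciferase luminescence read 20 min later.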

[8] = qHTS assay for small molecule antagonists of peroxisome proliferator-activated receptor delta signaling (AID 588535; active = well fitted inhibition curve with a large enough effect in the signal ratio, with a control signal flat, not every such curve was filed as active; the % refers to the signal ratio;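 for max response: cells co-treated with a PPAR-delta agonist as stimulator during compound exposure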); details: HEK293T PPARd-UAS-bla, beta-lactamase FRET ratio, 18 h; 460 nm channel
How it was run: (§1)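 HEK293T PPAR-delta-UAS-bla cells, 4000/well, 2% charcoal/dextran FBS; 5 h 37 C; cpd titration; 18 h 37 C; CCF4 2 h RT; FI 460/530 nm; Hill fit → IC50, efficacy.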

[9] = target: Peroxisome proliferator-activated receptor delta (Homo sapiens) (UniProt Q03181); assay: as above; details: HEK293T PPARd-UAS-bla, beta-lactamase FRET ratio, 18 h; series mostly up to 76.7 µM
Chain of Peroxisome proliferator-activated receptor delta (Homo sapiens) (Q03181 whole entry, looked up): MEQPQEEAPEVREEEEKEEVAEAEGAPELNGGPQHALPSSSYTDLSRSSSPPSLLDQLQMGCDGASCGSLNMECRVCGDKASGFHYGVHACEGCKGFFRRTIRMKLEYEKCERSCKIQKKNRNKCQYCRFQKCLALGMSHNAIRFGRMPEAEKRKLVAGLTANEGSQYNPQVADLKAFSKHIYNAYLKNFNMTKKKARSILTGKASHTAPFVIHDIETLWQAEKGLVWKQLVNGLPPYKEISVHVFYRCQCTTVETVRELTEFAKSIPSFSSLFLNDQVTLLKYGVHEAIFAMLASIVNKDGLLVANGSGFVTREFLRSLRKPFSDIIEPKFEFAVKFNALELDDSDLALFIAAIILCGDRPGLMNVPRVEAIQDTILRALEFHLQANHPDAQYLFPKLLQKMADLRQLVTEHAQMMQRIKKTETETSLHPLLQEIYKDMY
How it was run: as §1

[10] = target: Peroxisome proliferator-activated receptor gamma (Homo sapiens) (UniProt P37231); assay: qHTS assay for small molecule agonists of peroxisome proliferator-activated receptor gamma signaling (AID 588536; active = well fitted curve in the direction sought with a large enough effect in the signal ratio, with a control signal flat, not every such curve was filed as active; the % refers to the signal ratio;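 note: 0% = DMSO basal wells and 100% = rosiglitazone at 2 µM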); details: HEK293 PPARg-UAS-bla, beta-lactamase ratio, 16 h, percent of rosiglitazone response, DMSO as zero; series mostly up to 76.7 µM
Chain of Peroxisome proliferator-activated receptor gamma (Homo sapiens) (P37231 whole entry, looked up): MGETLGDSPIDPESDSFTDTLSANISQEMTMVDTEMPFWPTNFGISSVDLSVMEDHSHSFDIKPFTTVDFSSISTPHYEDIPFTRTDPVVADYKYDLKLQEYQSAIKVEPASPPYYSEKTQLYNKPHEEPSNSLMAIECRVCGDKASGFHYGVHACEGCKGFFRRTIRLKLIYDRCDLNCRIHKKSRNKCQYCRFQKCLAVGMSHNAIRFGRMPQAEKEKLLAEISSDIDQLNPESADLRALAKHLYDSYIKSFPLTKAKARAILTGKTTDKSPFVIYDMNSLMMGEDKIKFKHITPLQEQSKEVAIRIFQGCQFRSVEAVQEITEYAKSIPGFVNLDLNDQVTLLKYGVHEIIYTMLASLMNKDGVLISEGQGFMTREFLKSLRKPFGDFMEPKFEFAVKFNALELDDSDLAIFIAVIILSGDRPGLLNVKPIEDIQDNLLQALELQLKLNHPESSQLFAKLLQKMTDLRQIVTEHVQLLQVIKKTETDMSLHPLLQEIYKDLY
How it was run: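 HEK293 UAS-bla reporter line, 1% charcoal/dextran FBS; titration, 16 h, 37 C; CCF4 loading 2 h RT; fluorescence 460/530 nm. Normalized to rosiglitazone 2 uM = 100%, DMSO = 0%.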

[11] = target: Vitamin D3 receptor (Homo sapiens) (UniProt P11473); assay: qHTS assay for small molecule antagonists of vitamin D receptor signaling (AID 588541; calls by dose curve;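 note: receptor activated by calcitriol during compound treatment; % is set by controls: 0 for no effect and ±100 for the full control effect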); details: HEK293T VDR-UAS-bla, beta-lactamase ratio, antagonist mode; series mostly up to 76.7 µM
Chain of Vitamin D3 receptor (Homo sapiens) (P11473 whole entry, looked up): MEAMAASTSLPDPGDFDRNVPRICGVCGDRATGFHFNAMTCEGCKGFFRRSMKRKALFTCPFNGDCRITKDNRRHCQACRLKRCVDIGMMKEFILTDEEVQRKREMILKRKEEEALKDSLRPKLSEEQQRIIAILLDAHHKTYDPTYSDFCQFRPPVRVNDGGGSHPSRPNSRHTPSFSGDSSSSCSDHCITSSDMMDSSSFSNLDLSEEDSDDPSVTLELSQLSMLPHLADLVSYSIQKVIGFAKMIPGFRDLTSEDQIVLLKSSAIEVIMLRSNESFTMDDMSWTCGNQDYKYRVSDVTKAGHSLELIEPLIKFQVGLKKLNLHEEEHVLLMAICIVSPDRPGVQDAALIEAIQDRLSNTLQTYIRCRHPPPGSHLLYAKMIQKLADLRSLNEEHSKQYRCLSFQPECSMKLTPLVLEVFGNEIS
How it was run: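 Antagonist-mode beta-lactamase reporter assay: HEK293T VDR-UAS-bla cells were exposed to titrated compound alongside 1-alpha,25-dihydroxyvitamin D3 at 3 nM final for 16 h. Values were normalized to the 50 nM agonist control and DMSO basal, with IC50 and efficacy from Hill equation fits.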

[12] = target: Retinoic acid receptor RXR-alpha (Homo sapiens) (UniProt P19793); assay: qHTS assay for small molecule agonists of retinoid X receptor alpha signaling (AID 588544; calls by dose curve;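 note: 0% = DMSO basal wells and 100% = reference agonist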); details: HEK293T RXRa-UAS-bla, beta-lactamase reporter, 18 h; series mostly up to 76.7 µM
Chain of Retinoic acid receptor RXR-alpha (Homo sapiens) (P19793 whole entry, looked up): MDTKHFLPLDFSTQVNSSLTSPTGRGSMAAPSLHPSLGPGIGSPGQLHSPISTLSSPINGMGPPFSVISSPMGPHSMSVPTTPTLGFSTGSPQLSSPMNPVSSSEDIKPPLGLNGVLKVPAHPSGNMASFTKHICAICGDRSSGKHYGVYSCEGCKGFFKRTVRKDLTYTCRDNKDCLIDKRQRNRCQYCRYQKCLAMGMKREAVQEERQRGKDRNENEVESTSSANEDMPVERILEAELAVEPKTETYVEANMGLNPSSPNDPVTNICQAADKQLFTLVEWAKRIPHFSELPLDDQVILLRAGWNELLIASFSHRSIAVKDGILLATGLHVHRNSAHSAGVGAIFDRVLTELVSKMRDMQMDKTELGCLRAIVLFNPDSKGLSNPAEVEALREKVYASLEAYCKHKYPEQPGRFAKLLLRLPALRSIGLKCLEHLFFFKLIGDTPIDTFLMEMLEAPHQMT

[13] = qHTS assay for small molecule antagonists of retinoid X receptor alpha signaling (AID 588546; active = well fitted inhibition curve with a large enough effect in the signal ratio, with a control signal flat, not every such curve was filed as active; the % refers to the signal ratio;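 note: cells stimulated with 9-cis-retinoic acid as agonist; % is set by controls: 0 for no effect and ±100 for the full control effect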); details: HEK293T RXRa-UAS-bla, beta-lactamase ratio, antagonist mode; measured here: W530 green channel, cytotoxicity proxy
How it was run: (§2)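 Beta-lactamase reporter inhibition, read as CCF4 fluorescence ratio (ex 405, em 460/530 nm) after 2 h at RT. HEK293T UAS-bla cells, 2500/well, were stimulated with 9-cis-RA at 500 or 100 nM final alongside test compound for 18 h at 37 C.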

[14] = target: Retinoic acid receptor RXR-alpha (Homo sapiens) (UniProt P19793); assay: as above; details: HEK293T RXRa-UAS-bla, beta-lactamase ratio, antagonist mode
How it was run: as §2

[15] = target: Peroxisome proliferator-activated receptor alpha (Homo sapiens) (UniProt Q07869); assay: qHTS assay for small molecule agonists of the peroxisome proliferator-activated receptor alpha (PPARalpha) signaling pathway (AID 651778); details: PathHunter PPARalpha complementation, chemiluminescence, 6 h; stronger effect = higher value; note: % of control where 0% means no effect
Chain of Peroxisome proliferator-activated receptor alpha (Homo sapiens) (Q07869 whole entry, looked up): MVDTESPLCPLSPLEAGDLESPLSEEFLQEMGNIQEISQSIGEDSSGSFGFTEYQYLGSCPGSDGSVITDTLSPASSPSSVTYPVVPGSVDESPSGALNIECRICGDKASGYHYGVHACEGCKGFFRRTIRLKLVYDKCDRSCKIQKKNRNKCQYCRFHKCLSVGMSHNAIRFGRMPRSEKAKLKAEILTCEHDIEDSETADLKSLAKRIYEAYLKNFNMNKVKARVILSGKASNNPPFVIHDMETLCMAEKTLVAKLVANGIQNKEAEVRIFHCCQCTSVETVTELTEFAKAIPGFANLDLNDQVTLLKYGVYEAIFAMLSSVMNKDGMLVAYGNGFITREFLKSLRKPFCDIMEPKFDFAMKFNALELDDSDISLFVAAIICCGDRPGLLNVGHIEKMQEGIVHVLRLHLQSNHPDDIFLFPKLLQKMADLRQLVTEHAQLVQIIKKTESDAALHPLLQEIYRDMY
How it was run: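 Chemiluminescence from complemented enzyme reported PPARalpha activation in cells after 6 hr of compound treatment at 37 C. The detection reagent was incubated for 60 min at room temperature, and compounds were scored as agonists.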

[16] = qHTS assay for small molecule agonists of the antioxidant response element (ARE) signaling pathway measured by Nrf2-dependant transcriptional activity (AID 720636; active = well fitted curve in the direction sought with a large enough effect in the repeat runs; an effect the other way counts as inactive or inconclusive; note: % of control where 0% means no effect); details: ARE-luc HepG2, Nrf2 luciferase reporter, 16 h; series mostly up to 92.4 µM
How it was run: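 ARE-luc HepG2 cells carrying an Nrf2-responsive luciferase reporter, in medium with 1% dialyzed FBS, exposed to compound for 16 hr at 37 C, 5% CO2. Luminescence read 30 min after ONE-Glo addition.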

[17] = qHTS assay for small molecule agonists of the antioxidant response element (ARE) signaling pathway measured by Nrf2-dependant transcriptional activity - cell viability counter screen (AID 720653; active = well fitted curve in the direction sought with a large enough effect in the repeat runs; an effect the other way counts as inactive or inconclusive; note: % is set by controls: 0 for no effect and ±100 for the full control effect); details: ARE-bla HepG2 viability, CellTiter-Glo ATP luminescence, 16 h; stronger effect = lower value
How it was run: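 Cytotoxicity counter screen: intracellular ATP quantified by CellTiter-Glo luminescence in the same ARE-bla HepG2 plates, after 16 h compound exposure and a 2 h beta-lactamase substrate step.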

[18] = qHTS assay for cell viability of HEK293 cells (AID 743288); details: ATP luminescence (CellTiter-Glo), 18 h; max response: stronger effect = lower value; note: % is set by controls: 0 for no effect and ±100 for the full control effect; nearly all actives have a fitted effect of over 50% in size
How it was run: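 HEK293 parental, 2,000 cells/well; ≥5 h pre-incubation 37 C; pintool compound addition; 18 h, 37 C; CellTiter-Glo 30 min RT; luminescence read.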

[19] = qHTS assay for cell viability of the p53RE-bla HCT-116 cell line (AID 743292); details: p53RE-bla HCT-116 viability, ATP luminescence, 16 h; series mostly up to 95 µM; note: % is set by controls: 0 for no effect and ±100 for the full control effect; nearly all actives have a fitted effect of over 55% in size
How it was run: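 CellSensor p53RE-bla HCT-116 cells (4,000/well) pre-incubated 5 h at 37 C, then exposed to compounds in DMSO for 16 h at 37 C. Viability read as ATP content by CellTiter-Glo luminescence after 30 min at room temperature.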

[20] = target: Nuclear receptor subfamily 1 group I member 2 (Rattus norvegicus) (UniProt Q9R1A7); assay: qHTS assay for small molecule activators of the rat pregnane X receptor (rPXR) signaling pathway (AID 651751; call rule not given here; note: 0% is about no effect); details: rPXR reporter cells, luciferase (One-Glo), 24 h
Chain of Nuclear receptor subfamily 1 group I member 2 (Rattus norvegicus) (Q9R1A7 whole entry, looked up): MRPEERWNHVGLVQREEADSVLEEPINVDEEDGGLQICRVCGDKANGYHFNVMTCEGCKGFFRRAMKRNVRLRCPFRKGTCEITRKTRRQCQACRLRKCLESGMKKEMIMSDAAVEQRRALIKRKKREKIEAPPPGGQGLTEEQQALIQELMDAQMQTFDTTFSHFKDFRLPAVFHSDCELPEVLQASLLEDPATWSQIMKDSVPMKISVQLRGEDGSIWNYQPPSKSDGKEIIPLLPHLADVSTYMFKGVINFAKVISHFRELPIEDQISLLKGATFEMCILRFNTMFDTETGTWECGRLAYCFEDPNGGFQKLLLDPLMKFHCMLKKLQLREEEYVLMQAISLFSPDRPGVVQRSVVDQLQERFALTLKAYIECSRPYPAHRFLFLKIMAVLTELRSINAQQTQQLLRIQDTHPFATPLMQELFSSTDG

[21] = measured here: cell count channel max response
[22] = measured here: lipid channel max response

In the case of `C[C@@H]1O[C@H](O[C@@H]2CC[C@@]3(C=O)[C@H]4CC[C@@]5(C)[C@@H](C6=CC(=O)OC6)CC[C@@]5(O)[C@@H]4CC[C@]3(O)C2)C[C@H](O)[C@@H]1O`, the activity change, negative = inhibition ([1]; at 25.7 µM (top of the series)) is reported as -0.93% (inactive), the max response [1, 21] is reported as -14.4% and the max response [1, 22] is reported as -15.6%.
With `O=C1C=C2C=C[C@H]3C[C@@]2(O1)[C@H]1CCCCN31` the activity change, negative = inhibition ([1]; at 25.7 µM (top of the series)) was -1.11% (inactive), the max response [1, 21] was -16.7% and the max response [1, 22] was -17.3%. The Potency [2] was “inactive”.
In the case of `CC1=CC(=O)C2=C(C)C[C@@H](O)[C@@H]3[C@@H](OC(=O)[C@H]3C)[C@H]12`, the activity change, negative = inhibition ([1]; at 25.7 µM (top of the series)) is reported as -1.62% (inactive), the max response [1, 21] is reported as -12.9% and the max response [1, 22] is reported as -12%. For the same compound, the Potency [2] was “inactive”.
In the case of `C=CC1CN2CCC1CC2C(OC(=O)OCC)c1ccnc2ccc(OC)cc12` (stereo not drawn), the Potency [3] is reported as 7940 nM (active), the Potency [4] is reported as “inactive” and the Potency [5] is reported as “inactive”. The activity change, negative = inhibition ([1]; at 57.5 µM (top of the series)) was 5.87% (inactive), the max response [1, 21] was 0.936% and the max response [1, 22] was 9.58%. For the same compound, the Potency [2] was “inactive”, the Potency ([6]; parasite line A) was 1580 nM (active) and the Potency ([6]; parasite line B) was 2240 nM (active).
With `COc1cc2c(c(OC)c1OC)-c1ccc(OC)c(=O)cc1C(NC(C)=O)CC2` (stereo not drawn) the activity change, negative = inhibition ([1]; at 57.5 µM (top of the series)) was 7.05% (inactive), the max response [1, 21] was 10.2% and the max response [1, 22] was 20.2%. The Potency [2] was “inactive”.
With `C=C1CC[C@H](O)C/C1=C/C=C1\CCC[C@]2(C)[C@H]1CC[C@H]2[C@@H](C)CCCC(C)C` the activity change, negative = inhibition ([1]; at 25.7 µM (top of the series)) was 0.847% (inactive), the max response [1, 21] was 8.85% and the max response [1, 22] was 12%. For the same compound, the Potency [2] was “inactive”.
In the case of `C=C[C@H]1CN2CC[C@H]1C[C@H]2c1[nH]c2ccccc2c1CCO`, the Potency [7] is reported as “inactive”, the activity change, negative = inhibition ([1]; at 57.5 µM (top of the series)) is reported as 2.01% (inactive) and the max response [1, 21] is reported as -5.69%. The max response [1, 22] was -2.67% and the Potency [2] was “inactive”.
With `CC(C)(C)[C@]1(O)C[C@@H]2OC(=O)C[C@@]23C(=O)O[C@@H]2OC(=O)[C@H](O)[C@]213` the Potency [3] was “inactive”, the activity change, negative = inhibition ([1]; at 57.5 µM (top of the series)) was 3.73% (inactive) and the max response [1, 21] was 5.67%. For the same compound, the max response [1, 22] was 8.55% and the Potency [2] was “inactive”.
For `COc1nc(NC(C)C)nc(NC(C)C)n1`, the Potency [3] was “inactive”, the Potency [4] was “inactive” and the Potency [5] was “inactive”. The activity change, negative = inhibition ([1]; at 57.5 µM (top of the series)) was 2.18% (inactive), the max response [1, 21] was -5.5% and the max response [1, 22] was -2.96%. For the same compound, the Potency [2] was “inactive”, the max response [8] was 7.33% and the Potency [9] was “inactive”. For the same compound, the outcome [10] was “inactive”, the outcome [11] was “inactive” and the Potency [12] was “inactive”. For the same compound, the max response [13] was -4.65%, the max response [14] was -8.1% (inactive) and the max response [15] was -3.74% (inactive). For the same compound, the outcome [16] was “inactive”, the max response [17] was 5.54% (inactive) and the max response [18] was -7.69% (inactive). For the same compound, the Potency [19] was “inactive” and the max response [20] was -2.09% (inactive).
With `COc1cc2c(cc1OC)[C@@]13CCN4CC5=CCOC6CC(=O)N2C1[C@H]6[C@@H]5C[C@@H]43` (stereo partly drawn) the Potency [3] was “inactive”, the Potency [4] was “inactive” and the Potency [5] was “inactive”. The activity change, negative = inhibition ([1]; at 57.5 µM (top of the series)) was 14% (inactive), the max response [1, 21] was 9.29% and the max response [1, 22] was 26.2%. The Potency [2] was “inactive”, the activity, negative = inhibition ([6]; parasite line A) was -1.63% (inactive) and the activity, negative = inhibition ([6]; parasite line B) was 1.63% (inactive).
For `CNC(C)[C@@H](O)c1ccccc1` (stereo partly drawn), the Potency [3] was “inactive”, the activity change, negative = inhibition ([1]; at 57.5 µM (top of the series)) was -6.91% (inactive) and the max response [1, 21] was 19.3%. For the same compound, the max response [1, 22] was 12.8%, the activity, negative = inhibition ([6]; parasite line A) was -2.9% (inactive) and the activity, negative = inhibition ([6]; parasite line B) was -5.29% (inactive).
